Measured values published in publication PMC5540273 (PLoS ONE, 2017).

System: MAP3K3
Conditions: concentration: 1 μM, replicates: in singlicate; n = 1
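Note: KINOMEscan kinase panel screen.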

Structure (SMILES) | %Inh
Cc1c(Cn2c3ccccc3n3c(=O)cc(N4CCOCC4)nc23)cccc1C(F)(F)F [GSK2306394] | 0%
Fc1ccc(-c2nc[nH]c2-c2ccncc2)cc1 [SB-217360] | 0%
COc1cccc(CNC(=O)NC2CCN(c3ccnc(Nc4ccc(F)cc4)n3)C2)c1 (stereo not shown) [GSK1379723] | 0%
Cc1ccccc1-c1cc(-c2c[nH]nc2-c2ccccn2)ccn1 [GW680061] | 0%
COC(=O)C(NC(=O)NC1CCN(c2ccnc(Nc3ccc(F)cc3)n2)C1)c1ccccc1 (stereo not shown) [GSK1379712] | 0%
O=C1NC(=O)C(c2ccc(Cl)cc2)=C1Nc1ccc(O)cc1 [SB-340867] | 11%
COc1cc2ncnc(Nc3cccc(Br)c3)c2cc1OC.Cl [GI230329] | 29%
COC(=O)c1cccc(NC(=O)NC2CCN(c3ccnc(Nc4ccc(F)cc4)n3)C2)c1 (stereo not shown) [GSK1379725] | 0%
COc1ccc2cc(-c3nc(-c4ccccc4C(C)C)[nH]c3-c3ccncc3)ccc2c1 [SB-660566] | 0%
CC(=O)c1c(C)c2cnc(Nc3ccc(N4CCNCC4)cn3)nc2n(C2CCCC2)c1=O | 0%
CCc1ccc(-c2ccc3c(c2)-c2n[nH]cc2S(=O)(=O)N3C)cc1 | 0%
CC(=O)c1c(C)c2cnc(Nc3ccn(C)n3)nc2n(C2CCCC2)c1=O | 0%
CC(C)c1cc(-c2ccc3c(N)n[nH]c3c2)nc(N)n1 [GSK2250882] | 2%
COc1ccc(Nc2nccc(N3CCC(NC(=O)C(C)c4ccc(Cl)cc4)CC3)n2)cc1 (stereo not shown) [GSK1379812] | 0%
Cc1ccc(NC(=O)c2ccc(Cl)cc2)cc1-c1ccc(C(=O)Nc2ccncc2)cc1 [GSK1398467] | 0%
Cl.Cl.Cl.N#Cc1ccc(CCNc2nccc(-c3cccc(CN4CCNCC4)c3)n2)cc1 [GSK2137462] | 0%
CCCCc1nn2ncccc2c1-c1ccnc(NC2CC2)n1 [GW684374] | 0%
COc1cccc(NC(=O)Nc2ccc(C)c(-c3ccc(C(=O)Nc4ccncc4)cc3)c2)c1 [GSK1398474] | 0%
Cc1ccc(-c2nc(Nc3ccncc3)c3ccccc3n2)s1 [GSK189015] | 0%

Structure (SMILES) | %Inh
CS(=O)(=O)CCNCc1nc(-c2ccc3ncnc(Nc4ccc(OCc5ccccc5)c(Cl)c4)c3c2)cs1.Cl [GW582764] | 0%
COC(=O)c1cccc(NC(=O)NC2CCN(c3ccnc(Nc4ccc(OC)cc4)n3)C2)c1 (stereo not shown) [GSK1379746] | 0%
CC[C@@H]1CO[C@H](C(=O)Nc2ccccc2)CN1c1cc(-c2ccc3c(N)n[nH]c3c2)nc(NC)n1 [GSK2376236] | 0%
CS(=O)(=O)Cc1ccc(Nc2nccc(-c3c(-c4cccc(NC(=O)C5CCCCC5)c4)nn4ncccc34)n2)cc1 [GSK350559] | 19%
CSc1ccc(-c2nc3n(c2-c2ccncc2)CCC3)cc1 [SKF-105561] | 0%
Cc1cnc(N)c(/C=C/c2cncc(C(=O)NCCc3ccc(Cl)cc3Cl)c2)c1.Cl [GSK190937] | 0%
CNC(=O)c1ccc(C)c(-n2c(C)cc(OCc3ccc(F)cc3F)c(Br)c2=O)c1 | 0%
CCn1c(-c2c(N)noc2C)nc2cnccc21 [SB-737856] | 0%
O=c1cc(N2CCOCC2)nc2n(Cc3ccccc3F)ccn12 [GSK2297428] | 0%
Fc1ccc(-c2nc3n(c2-c2ccncc2)CCS3)cc1 [GI98581] | 0%
Fc1ccc(-c2nn3cccc(F)c3c2-c2ccncc2)cc1 [GW475620] | 0%
COc1ccc(CSc2nnc(-c3ccc4nccn4c3)o2)cc1C(F)(F)F | 9%
CC(C)c1ccc(O)cc1Nc1ccnc2ccc(C(F)(F)F)cc12 [GW482059] | 1%
Cc1ccc(NC(=O)Nc2ccccc2F)cc1-c1ccc(C(=O)Nc2ccncc2)cc1 [GSK1398477] | 0%
Cc1ccc(NC(=O)Nc2ccc(Cl)cc2)cc1-c1ccc(C(=O)Nc2ccncc2)cc1 [GSK1398472] | 0%
Cc1c(Cn2c(C)c(C)n3c(=O)cc(N4CCOCC4)nc23)cccc1C(F)(F)F [GSK2328680] | 0%
O=C(Nc1n[nH]c2nc(-c3cccs3)c(Br)cc12)C1CC1 [SB-735297] | 36%
Cc1cccc2c(-c3ccncn3)c(-c3ccc(F)cc3)nn12 [GW515532] | 0%
